An excerpt weighted towards active compounds, which were near 3.6% of everything screened.
Tau filament bind = qHTS Assay for Tau Filament Binding; Microtubule-associated protein tau (Homo sapiens), P10636; recombinant tau filaments, thioflavin S fluorescence, 15 h; filaments grown with octadecylsulfate alongside compound; Potency, µM (doses to about 57.1 µM), without a hit: at the top dose activity change, negative = inhibition; hit rate 2% among 71,000; AID 596, 2007;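 further: on the % scale 0 is the no-effect control and ±100 the full control effect; actives lower thioflavin S fluorescence by blocking filaments or displacing dye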
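Tau 2 uM in ThS buffer dispensed; compound added; 60 uM ODS added (finals 1 uM tau, 30 uM ODS); 15 h 37 C; fluor ex450/em510.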
CRE-bla Fsk = Cell signaling CRE-BLA (Fsk stim); CHO CRE-bla reporter (cAMP response element driving beta-lactamase), forskolin EC10, beta-lactamase ratio; Potency, µM (top dose mostly 38.2 µM), for inactives: at the top dose activity change, negative = inhibition, actives largely listed as activators; AID 662, 2007; hit rate 2.5% among 71,000; active means well fitted activation curve with a large enough effect in the signal ratio, with a control signal flat, not every such curve was filed as active; inconclusive means small, poorly fitted or top-dose-only effect, or effect the other way, or a change in a side signal; the % refers to the signal ratio; further: % of control where 0% means no effect
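Cells were plated overnight at 37 °C, exposed to compound titrations plus EC10 NKH 477 for 3 h, then given CCF4 dye for 2 h at room temperature. Blue/green (460/530 nm) ratio was converted to %Activity and AC50 values calculated.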
IkB sig inh = IkB Signaling; ABC-DLBCL IkBa-CBG/CBR dual luciferase ratio, 4 h; response scale: scaled: untreated 0%, proteasome inhibitor 100%; Potency, µM (highest dose often 57.1 µM), for the others: top-dose IkBa stabilization activation; hit rate 0.04% among 110,000; active means well fitted curve in the direction sought with a large enough effect in the signal ratio, not every such curve was filed as active; inconclusive means small, poorly fitted or top-dose-only effect, or a change in a side signal; the % refers to the signal ratio;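 further: the direction sought is a rising ratio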
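Curves were fitted separately to fusion (green), unfused (red) and ratio luminescence, then classed by r2, magnitude and activity. Cells: OCI-Ly3, 4 h compound plus doxycycline at 37C; 10 uM MG-132 defined full response.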
15-hLO inh = qHTS Assay for Inhibitors of 15-hLO (15-human lipoxygenase); Polyunsaturated fatty acid lipoxygenase ALOX15 (Homo sapiens), P16050; purified 15hLO-1, xylenol orange hydroperoxide absorbance; Potency, µM (doses to about 57.1 µM), for the others: at the top dose activity change, negative = inhibition, most hits filed as inhibitors; hit rate 1.4% among 74,000; further: on the % scale 0 is the no-effect control and ±100 the full control effect; nearly all actives have a fitted effect of over 55% in size
Target sequence (P16050 whole entry, looked up): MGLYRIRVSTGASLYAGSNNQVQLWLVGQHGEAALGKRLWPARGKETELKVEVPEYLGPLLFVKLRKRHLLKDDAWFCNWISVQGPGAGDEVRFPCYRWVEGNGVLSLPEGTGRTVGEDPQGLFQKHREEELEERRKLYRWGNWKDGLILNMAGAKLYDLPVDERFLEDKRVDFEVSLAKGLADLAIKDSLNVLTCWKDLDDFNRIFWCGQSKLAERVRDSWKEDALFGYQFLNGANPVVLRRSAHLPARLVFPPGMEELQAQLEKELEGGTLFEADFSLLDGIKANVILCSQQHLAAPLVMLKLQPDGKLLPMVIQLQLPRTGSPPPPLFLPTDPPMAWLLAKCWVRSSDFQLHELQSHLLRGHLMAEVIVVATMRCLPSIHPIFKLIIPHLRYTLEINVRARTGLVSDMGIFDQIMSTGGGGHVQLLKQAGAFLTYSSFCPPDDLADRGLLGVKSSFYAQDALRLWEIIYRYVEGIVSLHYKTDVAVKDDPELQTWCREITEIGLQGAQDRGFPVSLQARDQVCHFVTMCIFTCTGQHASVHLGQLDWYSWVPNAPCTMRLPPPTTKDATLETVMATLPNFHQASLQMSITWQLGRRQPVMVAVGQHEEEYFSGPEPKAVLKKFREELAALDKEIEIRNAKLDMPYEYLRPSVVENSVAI
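Quantitative HTS in 25 mM Hepes pH 7.5 containing 0.01% Triton X-100: human 15hLO-1 at 40 nM, arachidonic acid at 50 uM, 6 min turnover. Product quantified via ferrous oxidation/xylenol orange, 573:405 nm absorbance ratio.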
Hsp90 Hop PPI = qHTS Assay for Disrupters of an Hsp90 Co-Chaperone Interaction; Potency, µM (doses to about 57 µM), for inactives: at the highest dose activity change, negative = inhibition; AlphaScreen TPR2A-His6 binding biotin-Hsp90 C-terminal peptide; hit rate 0.44% among 71,000; AID 595, 2007; Hsp90 C-terminal peptide / TPR2A (Hop) interaction, human; active means well fitted curve in either direction with a large enough effect; inconclusive means small, poorly fitted or top-dose-only effect, or another doubt; further: on the % scale 0 is the no-effect control and ±100 the full control effect
An asterisk follows results filed as active; i = inactive; ? = inconclusive; . = no result shown; ! = not confirmed by another sample; [ ] = dose if it differs, or a comment. Unless noted, the call rests on the fitted dose curve; in most records, active means well fitted curve in the direction sought with a large enough effect; inconclusive means small, poorly fitted or top-dose-only effect, or another doubt; inactive means no such curve, though single readings can be large; an effect the other way counts as inactive or inconclusive. Potency means the concentration at half of the fitted maximal effect.

SMILES | Tau filament bind | CRE-bla Fsk | IkB sig inh | 15-hLO inh | Hsp90 Hop PPI
COc1ccc(-n2c(=O)c(-c3cn(C)c4ccccc34)nc3cnc(N4CCNCC4)nc32)cc1 | i | ? | 0%[11.4 µM] | 8% | 17%
Cc1ccc(NS(=O)(=O)c2ccc(-c3cnc(C4CC4)o3)cc2)cc1N(C)C | . | . | 18% | . | .
O=c1c(O)c(-c2ccc(O)c(O)c2)oc2ccccc12 | ? | ? | -1%[11.4 µM] | 2µM* | 1%
COCCCn1c(=N)c(C(=O)NCc2ccc3c(c2)OCO3)cc2c(=O)n3cccc(C)c3nc21 | 3.2µM* | -6% | 0% | 3% | -2%
COc1ccc2c(c1)Cc1sc(NC(=O)c3cccs3)nc1-2 | 25µM* | -23% | ? | 32µM* | -6%
CCc1ccc(S(=O)(=O)c2cn(CC(=O)Nc3cccc(C)c3)c3ccc(Cl)cc3c2=O)cc1 | . | . | 1% | . | .
c1ccc(SC(Sc2ccccc2)c2ccc3c(c2)OCO3)cc1 | 4%[11.4 µM] | 15%[7.6 µM] | 0%[11.4 µM] | 4%[11.4 µM] | 18%[11 µM]
COc1ccc(CCNC(=O)c2ccc3nc(-c4ccco4)c(-c4ccco4)nc3c2)cc1OC | 3.2µM* | ? | ? | 7.9µM* | -15%
O=C(O)CCc1ccc(-c2ccccc2)n1-c1cccc(O)c1 | -14% | -21% | 5% | 10µM* | -10%
COc1cccc(CNc2ccc(N3CCCCC3)cc2)c1OC | 7.9µM* | 0% | ? | 2µM* | ?
O=C(OCc1nnc(-c2ccc(Cl)cc2)o1)c1ccc(=O)n(Cc2ccccc2)n1 | -8% | -2% | 1% | 20µM* | -2%
COc1ccc(NC(=O)CSc2nc3nc(C)cc(C)n3n2)cc1OC | . | . | -1% | . | .
COC(=O)c1sccc1NC(=O)c1cccnc1 | 5% | 13µM* | 0% | 6% | -1%
CCOc1ccc(N2CC(NC(=O)c3ccco3)CC2=O)cc1 (stereo unspecified) | . | . | -1% | . | .
CC(C)=C[C@H]1[C@@H](COC(=O)c2ccccc2Cl)C1(C)C | 1%[11.4 µM] | -2%[7.6 µM] | 0%[11.4 µM] | 7%[11.4 µM] | 3%[11 µM]
CCN(c1ccccc1)c1nnc(NC(=O)Nc2ccc(C)cc2)s1 | . | . | 2% | . | .
CCC(C)Sc1nc2c(cnn2-c2ccc(C)cc2)c(=O)[nH]1 (stereo unspecified) | 16% | 1.6µM* | -3% | -3% | 2%
CCOc1ccc(CCNC(=O)c2cn(C)c3ccc(S(=O)(=O)N4CCCCCC4)cc3c2=O)cc1OCC | . | . | 1% | . | .
COc1ccc(S(=O)(=O)Nc2ccccc2C(=O)O)cc1 | . | . | . | -5% | .
CCc1nnc2n1N=C(c1ccc(-c3cc(Cl)ccc3Cl)o1)CS2 | 16µM* | ? | ? | -6% | -8%
CCCCC(=O)NCCc1cc2c(C)ccc(C)c2[nH]c1=O | 2% | 0% | -1% | 3% | 0%
Cc1cnc(CNc2nc(-c3cccc(NS(C)(=O)=O)c3)nc3ccccc23)cn1 | -15% | 13µM* | -6%[11.4 µM] | 17% | -6%
Cn1c(C(=O)Nc2ccc3c(c2)OCO3)cc2sccc21 | 13µM* | ? | 3% | -26% | -16%
COCc1cc(C)nc2sc(C(=O)N3CCN(c4ccccc4)CC3)c(N)c12 | -9% | ? | 2% | 6.3µM* | ?
Cc1cc(=O)oc2c(N)c(O)ccc12 | -13% | ? | 0% | -16% | 1%
SMILES | Tau filament bind | CRE-bla Fsk | IkB sig inh | 15-hLO inh | Hsp90 Hop PPI
CCOC(=O)c1oc2cccc(O)c2c1CN1CCOCC1 | -7% | 13µM* | -3% | -15% | ?
CCc1ccc(NC(=O)C2=C(C)C(=O)OC23CCCCC3)cc1 | . | . | -1% | . | .
O=C(c1cc2nc(-c3ccccc3)cc(-c3ccccc3)n2n1)N1CCN(C(=O)c2ccco2)CC1 | 68% | 3.2µM* | ? | -15% | 19%
CN(C)c1ncc2nc(-c3cccs3)c(=O)n(C[C@H]3CCCO3)c2n1 | i | 1.6µM* | 2%[11.4 µM] | -3% | 1%
Nc1nc2sc3c(c2c(=O)s1)CCCC3 | 19% | ? | -2% | 0.79µM* | -10%
CCCCSc1nc2c(cnn2-c2ccc(Cl)cc2)c(=O)[nH]1 | 0% | ? | 0% | -3% | -1%
COC(=O)c1ccc(CSc2nc(-c3ccc(OC)cc3)nc3c2c(=O)n(C)c(=O)n3C)o1 | -2% | 11% | 0% | 2% | -1%
C/C=C/Cn1c(SCCCc2ccccc2)nc2c1c(=O)[nH]c(=O)n2C | 120% | ? | ? | ? | -4%
O=C(Nc1nc(-c2ccco2)c(-c2ccco2)s1)C1CC(=O)N(c2ccc3c(c2)OCCO3)C1 (stereo unspecified) | 63% | ? | ? | 2.5µM* | ?
COc1cc(-c2nnc(-c3cccs3)o2)cc(OC)c1OC | -1% | 2.5µM* | 0% | 8% | -3%
CC1CN(c2nc3ccccc3nc2C(C#N)C(=O)NCc2ccc3c(c2)OCO3)CC(C)O1 (stereo unspecified) | -20% | ? | 3% | -6% | 1%
COCCn1c(SCc2csc(-c3ccccc3)n2)nc2ccccc21 | 4% | 2.5µM* | ? | -5% | ?
CCCCn1c(NCCC)nc2c1c(=O)[nH]c(=O)n2C | -10% | 2.5µM* | 0% | 3% | -1%
O=c1ccc2cc(S(=O)(=O)Nc3ccc(OC(F)(F)F)cc3)ccc2[nH]1 | . | . | -2% | . | .
Cc1ccc(C)c(NC(=O)CCc2c(C)n(C)c3cc(-c4ccccc4C)nn3c2=O)c1 | . | . | 3% | . | .
O=C1c2ccccc2C(Nc2ccc3c(c2)OCCO3)N1Cc1ccccc1 (stereo unspecified) | 20µM* | -17% | ? | -17% | ?
COC(=O)c1cccc(-n2c(CCC(=O)O)ccc2-c2ccc(OC)cc2)c1 | . | . | 2% | . | .
Cc1ccc(C)c(S(=O)(=O)C(C#N)c2nc3ccccc3nc2N2CCCC2)c1 (stereo unspecified) | 302% | ? | 3% | 13µM* | -8%
CCc1ccc(NC(=O)CSc2nc3nccnc3c(=O)n2CCc2c[nH]c3ccccc23)cc1 | . | . | 2% | . | .
O=C1C2C3CCCC3=C3CCCC3C2C(=O)N1c1cccc(Cl)c1 (stereo unspecified) | -2% | -4% | 1% | 10µM* | 1%
COc1cccc(Nc2ncc3nc(-c4ccccc4)c(=O)n(C[C@H]4CCCO4)c3n2)c1 | 440% | ? | -5%[11.4 µM] | -3% | 13µM*
COc1ccccc1NC(=O)c1oc2ccccc2c1NC(=O)c1cc(OC)c(OC)c(OC)c1 | 13% | 1.3µM* | 1% | -1% | -1%
CCC(CC)COC(=O)C(C#N)c1nc2ccccc2nc1N1CCN(CC)CC1 (stereo unspecified) | 1.3µM* | ? | ? | ? | -16%
COC(=O)CCC(=O)Nc1sc2c(c1C#N)CCCC2 | -6% | ? | 15% | -12% | 2%
O=C(COc1ccc(F)cc1)Nc1nnc(S(=O)(=O)N2CCc3ccccc32)s1 | . | . | 1% | . | .

Compound activity deposited in PubChem by National Center for Advancing Translational Sciences (NCATS).
